{"source": "ChEMBL document CHEMBL3988442", "about": "“University of Dundee, Small-Polar-MMV Screening Library” (2021)", "note": "The campaign covered roughly 53,000 compounds. About 900 (1.7%) showed an effect of 50% or more. This is one part of a sample in which strong results are shown more often than they occur."}
{"test_system": "Mycobacterium tuberculosis", "experiment": "Cornell - Phenotypic assay to identify agents that inhibit growth of Mycobacterium tuberculosis", "assay_type": "functional", "set-up": "scale not given: direction of the effect not stated beside the values", "conditions": "10 mM as filed; unlikely as a test dose", "units": {"Percent Effect": "%"}}
{"smiles": "O=C(N1CCOCC1)[C@@]12CCO[C@@H]1CCN(C1CCCCC1)C2.O=C(O)C(F)(F)F", "Percent Effect": -10.99}
{"smiles": "Cc1cc(C)n2ncc(CN3C[C@@H](O)[C@H](Oc4ccccc4)C3)c2n1", "Percent Effect": 0.3545}
{"smiles": "c1cncc(O[C@H]2COCCN(C3CCC3)C2)c1", "Percent Effect": 18.67}
{"smiles": "CCN(C(=O)Cc1ccc(NC(=O)NC2CC2)cc1)c1ccccc1", "Percent Effect": -6.305}
{"smiles": "CCC(C)N(Cc1cnc(OC)nc1)Cc1ccsc1", "note": "(stereo not given)", "Percent Effect": -2.85}
{"smiles": "Cc1cn2c(n1)CCC(NC(=O)c1[nH]nc(C)c1Br)C2", "note": "(stereo not given)", "Percent Effect": -35.87}
{"smiles": "CC(=O)N1CCC2(CCN(Cc3ccc(Cl)c(C(F)(F)F)c3)CC2)C1", "Percent Effect": 43.5}
{"smiles": "Cn1c(NC(=O)CNC(=O)C2CC2)nc2cc(Cl)ccc21", "Percent Effect": -3.36}
{"smiles": "O=S(=O)(c1ccc(F)cc1F)N1CCCCC1c1nnc2n1CCCC2", "note": "(stereo not given)", "Percent Effect": 10.12}
{"smiles": "Cc1ccccc1CSc1ncc(Br)c(C(=O)O)n1", "Percent Effect": 12.49}
{"smiles": "O=C(O)C(F)(F)F.O=C1CC2(CCN(Cc3ccccn3)C2)CN1c1cncnc1", "note": "(stereo not given)", "Percent Effect": 17.37}
{"smiles": "CCOC(=O)c1n[nH]cc1-c1cncn1CC(C)n1nc(C)cc1C", "note": "(stereo not given)", "Percent Effect": -15.99}
{"smiles": "O=C(CNc1cc(-n2cnnn2)ccc1F)Nc1ccccc1Cl", "Percent Effect": 96.42}
{"smiles": "COc1cc2c(cc1CN1CCC3(CCCN(C)C3=O)C1)OCCO2", "note": "(stereo not given)", "Percent Effect": 14.22}
{"smiles": "CC(C)NC(=O)Nc1ccc2c(c1)ncn2CC(=O)NCCN(C)C", "Percent Effect": -20.24}
{"smiles": "CC(=O)N1CCC[C@@H](NCc2cccc(F)c2)[C@@H]1c1ccc(C)s1.Cl", "Percent Effect": -22.92}
{"smiles": "Cc1cnc2n(c1=O)C(CC(=O)NCc1ccco1)CS2", "note": "(stereo not given)", "Percent Effect": 22.84}
{"smiles": "Cl.O=C(Cn1c(-c2ccco2)cc2cccnc21)N1CCCC1", "Percent Effect": 60.37}
{"smiles": "CCN(C(=O)Cc1ccc(NCc2ncc[nH]2)cc1)c1ccccc1", "Percent Effect": 52.94}
{"smiles": "COCCN(C)CC(=O)N1C[C@@H](C)[C@](O)(C(C)C)C1", "Percent Effect": 28.76}
{"smiles": "O=c1[nH]cc(N2CCCCC2)c(=O)[nH]1", "Percent Effect": 4.601}
{"smiles": "CCC(NC(=O)Nc1ccc(OC)c(C)c1)c1ccncc1", "note": "(stereo not given)", "Percent Effect": 89.35}
{"smiles": "Fc1cccc(NCc2ncc[nH]2)c1", "Percent Effect": 35.73}
{"smiles": "CCc1cn[nH]c1C1CCN(c2cc(C)c3ccc(OC)cc3n2)CC1", "Percent Effect": 2.528}
{"smiles": "CS(=O)(=O)c1cccc(OCC(=O)N2CCCC2c2ccccc2Cl)c1", "note": "(stereo not given)", "Percent Effect": -2.872}
{"smiles": "COCCN1C(=O)CC[C@]12CC[C@@H](NC(=O)c1cnccn1)CC2", "Percent Effect": 8.611}
{"smiles": "CCOc1ccccc1CCNC(=O)NCC(O)c1ccsc1", "note": "(stereo not given)", "Percent Effect": 26.35}
{"smiles": "O=C(c1ccncc1F)N1CCc2ncnc(-c3ccncc3)c2CC1", "Percent Effect": -7.007}
{"smiles": "O=C(Nc1cccnc1-n1cc(Br)cn1)C1CCCC1", "Percent Effect": -1.816}
{"smiles": "CCOCCC(=O)Nc1cccc(Oc2ccccn2)c1", "Percent Effect": -2.089}
{"smiles": "CCOC(=O)Cn1ccc(NC(=O)Cc2ccccc2F)n1", "Percent Effect": 99.82}
{"smiles": "O=C(NCC1CC1)c1nnc2ccc(Cl)cc2n1", "Percent Effect": 99.3}
{"smiles": "O=C(c1ccccn1)N1CCC(Oc2ncccc2Cl)CC1", "Percent Effect": 37.07}
{"smiles": "CCC(CO)NCc1ccc(-c2ccc(F)cc2)o1.Cl", "note": "(stereo not given)", "Percent Effect": 35.55}
{"smiles": "CC(=O)N[C@@H]1CN(c2nc(CO)cs2)C[C@H]1c1ccc(C)o1", "Percent Effect": 3.039}
{"smiles": "N#Cc1c(Cl)nsc1NCc1ccc(N2CCSCC2)cc1", "Percent Effect": 23.04}
{"smiles": "Cc1nc(C)c(CCN2CCC(Oc3ccccc3F)CC2)s1", "Percent Effect": 50.26}
{"smiles": "Cl.NC(CC1CCCCC1)c1ccccc1", "note": "(stereo not given)", "Percent Effect": 52.12}
{"smiles": "Cc1cc(C(F)(F)F)nc(N2CCN3CCCC3C2)n1", "note": "(stereo not given)", "Percent Effect": -50.74}
{"smiles": "O=C(CC1COCCN1)N1CCC(N2CCc3ccccc3C2)CC1", "note": "(stereo not given)", "Percent Effect": -14.32}
{"smiles": "CCC(C)NC(=O)CS(=O)(=O)Cc1ccccc1Cl", "note": "(stereo not given)", "Percent Effect": 2.34}
{"smiles": "CC1(C)OC(=O)N(CC(=O)N2CCC(c3ccccc3Cl)C2)C1=O", "note": "(stereo not given)", "Percent Effect": 25.58}
{"smiles": "Br.O=C(O)c1csc(NCCc2ccccc2)n1", "Percent Effect": 71.03}
{"smiles": "Cc1noc(-c2c[nH]nc2C2CCCN2C(=O)c2ccccc2)c1C", "note": "(stereo not given)", "Percent Effect": -2.6}
{"smiles": "CCNC(c1cccnc1)c1ccc(F)c(C)c1", "note": "(stereo not given)", "Percent Effect": -53.96}
{"smiles": "Cc1ccccc1CC(=O)N1CCCn2cncc2C1", "Percent Effect": -17.85}
{"smiles": "c1ccc2oc(CCCN3CCCCC3Cn3cncn3)nc2c1", "note": "(stereo not given)", "Percent Effect": 60.48}
{"smiles": "Cc1cc(N2CCC(O)(CN(C)C(=O)CCN)CC2)c2cnccc2n1", "Percent Effect": 43.24}
{"smiles": "Cc1ccc(N2CCCN(C(=O)c3n[nH]c4c3CCC4)CC2)nn1", "Percent Effect": 19.39}
{"smiles": "CCNC(=O)[C@@H]1C[C@@H](NC(=O)c2cc(C)on2)CN1Cc1ccccn1", "Percent Effect": -5.653}
{"smiles": "Cc1[nH]/c(=N\\C(=O)c2csc(NCC(C)C)n2)sc1C", "Percent Effect": 105.2}
{"smiles": "Cc1nc(N)sc1C(=O)N1Cc2ccccc2OC2(CCOCC2)C1", "Percent Effect": -56.78}
{"smiles": "CN(C)CCNc1cc(-c2ccccc2C(N)=O)c2cc[nH]c2n1", "Percent Effect": -19.65}
{"smiles": "CC1c2cccn2CCN1C(=O)CCCc1nc(-c2ccco2)no1", "note": "(stereo not given)", "Percent Effect": 8.285}
{"smiles": "O=C(c1csc(-c2cnccn2)n1)N1CCCC1Cn1cccn1", "note": "(stereo not given)", "Percent Effect": -12.16}
